Records with an inconclusive call do not appear. Activity calls are given as the source filed them. The call rests on the fitted dose curve; in most records, active means well fitted cell-killing curve with a large enough effect; inconclusive means small, poorly fitted or top-dose-only effect, or effect the other way; inactive means no such curve, though single readings can be large or run the other way.
What follows are compounds tested on SKOV3 (assay: Confirmatory qHTS for gynecologic anti-cancer compounds from libraries of approved drugs and bioactive compounds). Conditions: gynecologic cancer cell panel viability, ATPlite luminescence, 48 h; series mostly up to 57.6 µM.
Outline: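 Seeding 1,000 cells per well preceded overnight (16 h) attachment, after which 48 h drug treatment across 57.5 uM–0.977 nM (11 points) was applied. Remaining cellular ATP, detected by ATPlite luminescence, defined IC50.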
Further: nearly all actives have a fitted effect of over 55% in size.
Potency means the concentration at half of the fitted maximal effect.

SMILES	Potency
C[C@]12CCC(=O)C=C1[C@@H]1C[C@@H]1[C@H]1[C@@H]3[C@@H]4C[C@@H]4[C@@]4(CCC(=O)O4)[C@@]3(C)CC[C@@H]12	inactive
CC(C)C[C@H](NC(=O)[C@H](CCc1ccccc1)NC(=O)CN1CCOCC1)C(=O)N[C@@H](Cc1ccccc1)C(=O)N[C@@H](CC(C)C)C(=O)[C@@]1(C)CO1	13700 nM (active)
CN(C)CC/C=C1\c2ccccc2COc2ccccc21	inactive
COc1cc(Nc2c(C#N)cnc3cc(OCCCN4CCN(C)CC4)c(OC)cc23)c(Cl)cc1Cl	19300 nM (active)
O=C(O)C1(Cc2cccc(Nc3nccs3)n2)CCC(Oc2cccc(Cl)c2F)CC1 (stereo not given)	inactive
CCCCc1oc2ccccc2c1C(=O)c1cc(I)c(OCCN(CC)CC)c(I)c1	70800 nM (active)
Cc1cnc(Nc2ccc(F)cc2Cl)nc1-c1c[nH]c(C(=O)NC(CO)c2cccc(Cl)c2)c1 (stereo not given)	inactive
CCOC(=O)C1=C(C)NC2=C(C(=O)CC(C)(C)C2)C1c1ccc(-c2ccccc2)cc1 (stereo not given)	inactive
O=C(CCCCCCC(=O)Nc1ccccc1)NO	1370 nM (active)
CC(C)Nc1cc(-c2c[nH]c(C(=O)N[C@H](CO)c3cccc(Cl)c3)c2)c(Cl)cn1	inactive
COc1cc2c(c(OC)c1OC)-c1ccc(OC)c(=O)cc1[C@@H](NC(C)=O)CC2	inactive
O=C(c1ccc(/C=C/c2n[nH]c3ccccc23)cc1)N1CCNCC1	21700 nM (active)
COc1ccc(-c2cc3nccn3c(Nc3ncccc3C(N)=O)n2)cc1OC	inactive
Cc1nc(NC(=O)N2CCCC2C(N)=O)sc1-c1ccnc(C(C)(C)C(F)(F)F)c1 (stereo not given)	685 nM (active)
CN(c1nccc(=O)[nH]1)C1CCN(c2nc3ccccc3n2Cc2ccc(F)cc2)CC1	inactive
CN(C)C(CCOc1cccc2ccccc12)c1ccccc1 (stereo not given)	inactive
Cc1ccc(C(=O)Nc2ccc(CN3CCN(C)CC3)c(C(F)(F)F)c2)cc1C#Cc1cnc2cccnn12	12200 nM (active)
O=C(/C=C/c1cccc(S(=O)(=O)Nc2ccccc2)c1)NO	1880 nM (active)
CC(C)n1nc(-c2cc3cc(O)ccc3[nH]2)c2c(N)ncnc21	3850 nM (active)
CCc1c2c(nc3ccc(O)cc13)-c1cc3c(c(=O)n1C2)COC(=O)[C@]3(O)CC	24.3 nM (active)
CNC(=O)c1ccccc1Nc1nc(Nc2ccc(N3CCOCC3)cc2OC)ncc1Cl	6850 nM (active)
O=C1c2c(O)ccc(O)c2C(=O)c2c(NCCNCCO)ccc(NCCNCCO)c21	544 nM (active)
Cc1cc(Nc2nc(N[C@@H](C)c3ncc(F)cn3)ncc2Cl)n[nH]1	inactive
CCS(=O)(=O)N1CCN(c2ccc(Nc3ncc(C(N)=O)c(NC4CC4)n3)cc2)CC1	15300 nM (active)
COc1cc(Nc2ncc3c(n2)-c2ccc(Cl)cc2C(c2c(F)cccc2OC)=NC3)ccc1C(=O)O	inactive
CCCCc1nc2cc(/C=C/C(=O)NO)ccc2n1CCN(CC)CC	769 nM (active)
COc1cccc2cc(-c3nc(C4CCC(C(=O)O)CC4)n4ncnc(N)c34)[nH]c12 (stereo not given)	1090 nM (active)
COc1cccc2c1C(=O)c1c(O)c3c(c(O)c1C2=O)C[C@@](O)(C(=O)CO)C[C@@H]3O[C@H]1C[C@H](N)[C@H](O)[C@H](C)O1	432 nM (active)
CC[C@@]1(O)C(=O)OCc2c1cc1n(c2=O)Cc2cc3c(CN(C)C)c(O)ccc3nc2-1	544 nM (active)
CCN1CCN(Cc2ccc(-c3cc4c(NC(C)c5ccccc5)ncnc4[nH]3)cc2)CC1 (stereo not given)	17200 nM (active)

Reference: PubChem BioAssay AID1345085 (National Center for Advancing Translational Sciences (NCATS), 2018)
